Test results as given in the supplement of paper PMC6522484.
Where a name gives a salt, the structure may show the parent alone. ± gives the standard deviation of the averaged measurements.

Experiments:
DLD1 [1] = test: cell viability (CellTiter-Glo) relative to plate median (fraction of plate median); higher = more viable cells; details: 10 µM, treatment time 24 h
Procedure, shortened: (§1)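 Reporter and viability luminescence were measured in colorectal cancer cells stably carrying lentiviral TCF/Wnt firefly luciferase reporters. The cells were exposed to kinase inhibitor library compounds at a final 10 µM for 24 h, starting 24 h after seeding in 384-well plates. Each well was normalised to the plate median (webcellHTS2, additive, no log transformation), and two independent replicates were averaged.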

HCT116 [2] = test: as above; details: 10 µM; treatment time 24 h; reporter: TCF4/Wnt
Procedure, shortened: as §1

SW480 [3] = test: as above; details: 10 µM; treatment time 24 h; reporter: 7TFP
Procedure, shortened: as §1

DLD1 [4] = test: TCF/Wnt firefly luciferase reporter signal relative to plate median (fraction of plate median); higher = higher Wnt reporter signal; details: 10 µM, treatment time 24 h
Procedure, shortened: as §1

HCT116 [5] = test: as above; details: 10 µM; treatment time 24 h; reporter: TCF4/Wnt
Procedure, shortened: as §1

SW480 [6] = test: as above; details: 10 µM; treatment time 24 h; reporter: 7TFP
Procedure, shortened: as §1

Cc1ccc(Nc2nccc(N(C)c3ccc4c(C)n(C)nc4c3)n2)cc1S(N)(=O)=O [Pazopanib HCl]
cell viability (DLD1 [1]; reporter: 7TFP): 1.11 ± 0.23 | cell viability (DLD1 [1]; reporter: TCF4/Wnt): 1.03 ± 0.073 | cell viability (HCT116 [2]): 1.065 ± 0.0071 | cell viability (SW480 [3]): 0.846 ± 0.018 | TCF/Wnt firefly luciferase reporter signal (DLD1 [4]; reporter: 7TFP): 1.125 ± 0.0071 | TCF/Wnt firefly luciferase reporter signal (DLD1 [4]; reporter: TCF4/Wnt): 1.06 ± 0.19 | TCF/Wnt firefly luciferase reporter signal (HCT116 [5]): 1.14 ± 0.028 | TCF/Wnt firefly luciferase reporter signal (SW480 [6]): 0.931 ± 0.087

COc1ccc(-c2ccc3ncc4c(c3c2)n(-c2ccc(N3CCNCC3)c(C(F)(F)F)c2)c(=O)n4C)cn1
cell viability (DLD1 [1]; reporter: 7TFP): 0.0998 ± 0.065 | cell viability (DLD1 [1]; reporter: TCF4/Wnt): 0.116 ± 0.084 | cell viability (HCT116 [2]): 0.0311 ± 0.011 | cell viability (SW480 [3]): 0.273 ± 0.18 | TCF/Wnt firefly luciferase reporter signal (DLD1 [4]; reporter: 7TFP): 0.0479 ± 0.0086 | TCF/Wnt firefly luciferase reporter signal (DLD1 [4]; reporter: TCF4/Wnt): 0.0791 ± 0.014 | TCF/Wnt firefly luciferase reporter signal (HCT116 [5]): 0.0387 ± 0.017 | TCF/Wnt firefly luciferase reporter signal (SW480 [6]): 0.148 ± 0.14

Cc1cc(C(=O)NOCCO)c(Nc2ccc(I)cc2F)n(C)c1=O
cell viability (DLD1 [1]; reporter: 7TFP): 1.19 ± 0.042 | cell viability (DLD1 [1]; reporter: TCF4/Wnt): 1.15 ± 0.042 | cell viability (HCT116 [2]): 0.889 ± 0.075 | cell viability (SW480 [3]): 1.105 ± 0.0071 | TCF/Wnt firefly luciferase reporter signal (DLD1 [4]; reporter: 7TFP): 1.635 ± 0.0071 | TCF/Wnt firefly luciferase reporter signal (DLD1 [4]; reporter: TCF4/Wnt): 1.58 ± 0.25 | TCF/Wnt firefly luciferase reporter signal (HCT116 [5]): 1.17 ± 0.13 | TCF/Wnt firefly luciferase reporter signal (SW480 [6]): 1.89 ± 0.22

O=C(Cc1ccc(-c2ccc(OCCN3CCOCC3)cc2)cn1)NCc1ccccc1
cell viability (DLD1 [1]; reporter: 7TFP): 0.891 ± 0.0014 | cell viability (DLD1 [1]; reporter: TCF4/Wnt): 1.005 ± 0.0071 | cell viability (HCT116 [2]): 0.745 ± 0.26 | cell viability (SW480 [3]): 1.145 ± 0.0071 | TCF/Wnt firefly luciferase reporter signal (DLD1 [4]; reporter: 7TFP): 0.57 ± 0.038 | TCF/Wnt firefly luciferase reporter signal (DLD1 [4]; reporter: TCF4/Wnt): 0.908 ± 0.26 | TCF/Wnt firefly luciferase reporter signal (HCT116 [5]): 0.171 ± 0.0021 | TCF/Wnt firefly luciferase reporter signal (SW480 [6]): 0.791 ± 0.047

CCOc1cc2ncc(C#N)c(Nc3ccc(OCc4ccccn4)c(Cl)c3)c2cc1NC(=O)/C=C/CN(C)C [Neratinib (HKI-272)]
cell viability (DLD1 [1]; reporter: 7TFP): 0.817 ± 0.03 | cell viability (DLD1 [1]; reporter: TCF4/Wnt): 0.877 ± 0.1 | cell viability (HCT116 [2]): 0.982 ± 0.083 | cell viability (SW480 [3]): 0.541 ± 0.72 | TCF/Wnt firefly luciferase reporter signal (DLD1 [4]; reporter: 7TFP): 0.521 ± 0.3 | TCF/Wnt firefly luciferase reporter signal (DLD1 [4]; reporter: TCF4/Wnt): 0.763 ± 0.05 | TCF/Wnt firefly luciferase reporter signal (HCT116 [5]): 0.53 ± 0.33 | TCF/Wnt firefly luciferase reporter signal (SW480 [6]): 0.508 ± 0.7

CC(C)(C)c1cc(NC(=O)Nc2ccc(-c3cn4c(n3)sc3cc(OCCN5CCOCC5)ccc34)cc2)no1 [Quizartinib (AC220)]
cell viability (DLD1 [1]; reporter: 7TFP): 0.994 ± 0.19 | cell viability (DLD1 [1]; reporter: TCF4/Wnt): 0.989 ± 0.086 | cell viability (HCT116 [2]): 1.15 ± 0.11 | cell viability (SW480 [3]): 1.095 ± 0.0071 | TCF/Wnt firefly luciferase reporter signal (DLD1 [4]; reporter: 7TFP): 0.789 ± 0.4 | TCF/Wnt firefly luciferase reporter signal (DLD1 [4]; reporter: TCF4/Wnt): 1.04 ± 0.014 | TCF/Wnt firefly luciferase reporter signal (HCT116 [5]): 1.22 ± 0.18 | TCF/Wnt firefly luciferase reporter signal (SW480 [6]): 1.26 ± 0.021

CCC[C@H](NC(=O)/C(C#N)=C/c1cccc(Br)n1)c1ccccc1
cell viability (DLD1 [1]; reporter: 7TFP): 0.421 ± 0.17 | cell viability (DLD1 [1]; reporter: TCF4/Wnt): 0.532 ± 0.038 | cell viability (HCT116 [2]): 0.13 ± 0.066 | cell viability (SW480 [3]): 0.826 ± 0.11 | TCF/Wnt firefly luciferase reporter signal (DLD1 [4]; reporter: 7TFP): 0.0449 ± 0.0065 | TCF/Wnt firefly luciferase reporter signal (DLD1 [4]; reporter: TCF4/Wnt): 0.0661 ± 0.016 | TCF/Wnt firefly luciferase reporter signal (HCT116 [5]): 0.0353 ± 0.0076 | TCF/Wnt firefly luciferase reporter signal (SW480 [6]): 0.037 ± 0.0048

COc1cc2nccc(Oc3ccc(NC(=O)Nc4cc(C)on4)c(Cl)c3)c2cc1OC [Tivozanib (AV-951)]
cell viability (DLD1 [1]; reporter: 7TFP): 0.936 ± 0.09 | cell viability (DLD1 [1]; reporter: TCF4/Wnt): 0.997 ± 0.033 | cell viability (HCT116 [2]): 1.11 ± 0.021 | cell viability (SW480 [3]): 1.07 ± 0.021 | TCF/Wnt firefly luciferase reporter signal (DLD1 [4]; reporter: 7TFP): 0.755 ± 0.0078 | TCF/Wnt firefly luciferase reporter signal (DLD1 [4]; reporter: TCF4/Wnt): 0.726 ± 0.046 | TCF/Wnt firefly luciferase reporter signal (HCT116 [5]): 1.15 ± 0.099 | TCF/Wnt firefly luciferase reporter signal (SW480 [6]): 0.775 ± 0.32

COc1cc(Nc2ncc(F)c(Nc3ccc4c(n3)NC(=O)C(C)(C)O4)n2)cc(OC)c1OC [R406(free base)]
cell viability (DLD1 [1]; reporter: 7TFP): 1.2 ± 0.18 | cell viability (DLD1 [1]; reporter: TCF4/Wnt): 0.99 ± 0.085 | cell viability (HCT116 [2]): 1.2 ± 0.05 | cell viability (SW480 [3]): 0.968 ± 0.037 | TCF/Wnt firefly luciferase reporter signal (DLD1 [4]; reporter: 7TFP): 1.26 ± 0.028 | TCF/Wnt firefly luciferase reporter signal (DLD1 [4]; reporter: TCF4/Wnt): 1.16 ± 0.13 | TCF/Wnt firefly luciferase reporter signal (HCT116 [5]): 1.38 ± 0.37 | TCF/Wnt firefly luciferase reporter signal (SW480 [6]): 1.29 ± 0.042

Cn1cc(C2=C(c3ccc(Cl)cc3Cl)C(=O)NC2=O)c2ccccc21
cell viability (DLD1 [1]; reporter: 7TFP): 1.05 ± 0.18 | cell viability (DLD1 [1]; reporter: TCF4/Wnt): 0.952 ± 0.058 | cell viability (HCT116 [2]): 1.01 ± 0.088 | cell viability (SW480 [3]): 0.993 ± 0.067 | TCF/Wnt firefly luciferase reporter signal (DLD1 [4]; reporter: 7TFP): 1.4 ± 0.057 | TCF/Wnt firefly luciferase reporter signal (DLD1 [4]; reporter: TCF4/Wnt): 1.35 ± 0.43 | TCF/Wnt firefly luciferase reporter signal (HCT116 [5]): 1.56 ± 0.61 | TCF/Wnt firefly luciferase reporter signal (SW480 [6]): 1.35 ± 0.16
